{
  "source": "PubChem BioAssay (NCI)",
  "note": "Values joined by “and” are separate entries in the source; they are usually repeats but may differ in a detail not shown here. Identical values can stand only once. About 83,000 compounds went through this panel and 20% of them were active in at least one assay; those are over-represented in the sample as a whole.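 Assay: single dose, 48 h. Readout: percent growth (0 = no net growth; negative = cell death). Active: <10.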 Some structures have more than one record in an assay (separate samples or runs), and their calls can disagree. Active and inactive are the calls of the source.",
  "data": [
    {"tested_on": "A498 renal", "assay": "NCI-60 one-dose screen, 48 h (100 = growth as untreated, 0 = no growth, -100 = all killed)", "conditions": "10 µM", "protocol": "Growth inhibition of the A498 human tumor cell line is measured as a screen for anti-cancer activity. Cells are grown in 96 well plates and exposed to the test compound for 48 hours. Compounds are tested at a single concentration, which is 10^-5 M for most compounds. The reported endpoint is percent growth (GI% or GIPRCNT), where numbers from 0 - 100% represent growth inhibition, and numbers from -100% - 0 represent cell death. For example, a value of 40 represents 60% growth inhibition. A value of 0 means no net growth occurred over the course of the experiment. A value of -40 indicates 40% of cells at the beginning of the experiment died by the end of the experiment. A value of -100 means all cells are dead at the end of the experiment.\nNCI-60 Human Tumor Cell Lines Screen was performed using the standard one-dose NCI protocol, which is described in more detail at https://dtp.cancer.gov/discovery_development/nci-60/default.htm.\nCompounds with GIPRCNT values below 10 were considered active. Activity score was based on GIPRCNT using the following formula: […]\nScore is 0 for GIPRCNT values of 100 or above, 50 for GIPRCNT values of 0, and 100 for GIPRCNT values of -100.", "values": [
      {"smiles": "CN(CCF)/N=N/c1nc[nH]c1C(N)=O", "growth": "87% (inactive)"},
      {"smiles": "CCCCCCCCCC(=O)N[C@@](C)(CC)C(=O)N1CCC[C@H]1C(=O)N[C@@H](CC(C)C)C(=O)N[C@@](C)(CC)C(=O)N[C@@H](CCC(N)=O)C(=O)N[C@H](CCC(N)=O)C(=O)NC(C)(C)C(=O)NC(C)(C)C(=O)N[C@@H](CCC(N)=O)C(=O)N[C@H](CC(C)C)C(=O)N[C@H](CO)CC(C)C", "growth": "-92.4% (active) and -81.1% (active)"},
      {"smiles": "N#Cc1nc(-c2ccccc2)oc1N1CCC(S(=O)(=O)F)CC1", "growth": "108% (inactive)"},
      {"smiles": "CC(=O)O[C@@H]1C[C@H]2O[C@@H]3C=C(C)CC[C@]3(C)[C@]1(C)[C@]21CO1", "growth": "34.6% (inactive)"},
      {"smiles": "CC1=C2C(=C[C@@](C)(COS(C)(=O)=O)[C@@H]2O)C(=O)[C@](C)(O)C12CC2", "growth": "-61% (active)"},
      {"smiles": "O=C(CCCc1ccc(N(CCCl)CCCl)cc1)OCc1ccccc1", "growth": "98.5% (inactive)"},
      {"smiles": "COc1cc2c(O[C@@H]3OC[C@H](O)[C@H](O)[C@H]3O)c3c(c(-c4ccc5c(c4)OCO5)c2cc1OC)C(=O)OC3", "growth": "15% (inactive)"},
      {"smiles": "N#Cc1c(-n2c(Br)c(Br)c3cc(Br)ccc32)[nH]c2c(Br)cc(Br)cc12", "growth": "-73% (active)"},
      {"smiles": "Cc1ccc(CNc2nc3ccc(OC/C(=C/F)CN)cc3o2)cn1", "growth": "58.4% (inactive)"},
      {"smiles": "C/C=C/CC(C)C(O)[C@H](NC(=O)[C@@H]1CCCN1C(=O)C(C)(C)NC(=O)CCCCCCCCC)C(=O)N[C@@](C)(CC)C(=O)N[C@@H](CCC(N)=O)C(=O)N[C@H](CCC(N)=O)C(=O)NC(C)(C)C(=O)NC(C)(C)C(=O)N[C@@H](CCC(N)=O)C(=O)N[C@H](CC(C)C)C(=O)N[C@H](CO)CC(C)C", "note": "(some centres undefined)", "growth": "-40.8% (active) and 38.8% (inactive)"},
      {"smiles": "CC1=C[C@H]2O[C@@H]3C[C@@H](O)[C@](C)([C@@]2(C)CC1)[C@@]31CO1", "growth": "39.2% (inactive)"},
      {"smiles": "CC(=O)O[C@@H]1[C@@H]2O[C@H]2[C@@](C)(O)C(=O)[C@@H](C)C/C=C/[C@H]2[C@@H]3O[C@]3(C)[C@@H](C)C3[C@H](Cc4ccccc4)NC(=O)[C@@]312", "note": "(some centres undefined)", "growth": "3.87% (active)"},
      {"smiles": "CC(C)=CCc1c2c(c(O)c3c1O[C@]14C(=C[C@@H]5C[C@H]1C(C)(C)O[C@@]4(C/C=C(/C)C(=O)O)C5=O)C3=O)C=CC(C)(C)O2", "growth": "-94.3% (active)"},
      {"smiles": "C=C1[C@@H](C)C2[C@H](Cc3ccccc3)NC(=O)[C@]23[C@H](OC(C)=O)/C=C/[C@@](C)(O)C(=O)[C@@H](C)C/C=C/[C@H]3[C@@H]1O", "note": "(some centres undefined)", "growth": "-18.8% (active)"},
      {"smiles": "CC1=C[C@H]2O[C@@H]3C[C@H]4OC(=O)/C=C\\C=C\\[C@H]([C@@H](C)O)OCC[C@@H](C)[C@H](O)C(=O)OC[C@@]2(CC1)[C@]4(C)[C@]31CO1", "growth": "-80.6% (active)"},
      {"smiles": "C/C=C/CC(C)C(O)[C@H](NC(=O)[C@@H]1CCCN1C(=O)C(C)(C)NC(=O)CCCCCCCCC)C(=O)N[C@@](C)(CC)C(=O)N[C@@H](CCC(N)=O)C(=O)N[C@H](CCC(N)=O)C(=O)NC(C)(C)C(=O)N[C@@](C)(CC)C(=O)N[C@@H](CCC(N)=O)C(=O)N[C@H](CC(C)C)C(=O)N[C@H](CO)CC(C)C", "note": "(some centres undefined)", "growth": "97.3% (inactive) and -52.9% (active)"},
      {"smiles": "COc1cc(C)c(-c2ccc(OC)c(=O)cc2C)c(OC)c1OC", "growth": "-18% (active) and 86.9% (inactive)"},
      {"smiles": "C[C@@H]1CCC/C=C/[C@H]2C[C@@H](O)C[C@@H]2[C@@H](O)/C=C/C(=O)O1", "growth": "-14.7% (active)"},
      {"smiles": "COC(=O)[C@H]1[C@@H](O)[C@@]2(O)c3c(OC)cc(OC)cc3O[C@@]2(c2ccc(OC)cc2)[C@@H]1c1ccccc1", "growth": "-31.4% (active)"},
      {"smiles": "C/C=C/CC(C)C(O)[C@H](NC(=O)[C@@H]1CCCN1C(=O)C(C)(C)NC(=O)CCCCCCCCC)C(=O)NC(C)(C)C(=O)N[C@@H](CCC(N)=O)C(=O)N[C@H](CCC(N)=O)C(=O)NC(C)(C)C(=O)NC(C)(C)C(=O)N[C@@H](CCC(N)=O)C(=O)N[C@H](CC(C)C)C(=O)N[C@H](CO)CC(C)C", "note": "(some centres undefined)", "growth": "-48.1% (active) and -26.1% (active)"},
      {"smiles": "COC1[C@@H]2C[C@H]3C(C)(C)O[C@@](C/C=C(/C)C(=O)O)(C2=O)[C@]32Oc3c(CC=C(C)C)c4c(c(O)c3C(=O)[C@H]12)C=CC(C)(C)O4", "note": "(some centres undefined)", "growth": "-67.8% (active)"},
      {"smiles": "COc1cc2c(cc1OC)[C@@H]1N(CC2)C(=O)c2ccccc2[C@@]1(C)C(=O)O", "growth": "89.4% (inactive)"},
      {"smiles": "COc1cccc2c1cc([N+](=O)[O-])c1c(C(=O)O)cc3c(c12)OCO3", "growth": "114% (inactive)"},
      {"smiles": "NC1CCc2cc(O)c(O)cc2C1", "note": "(centres undefined)", "growth": "71.9% (inactive)"},
      {"smiles": "CC1=C2C(=O)[C@](C)(CO)C=C2C(=O)[C@](C)(O)C12CC2", "growth": "-35.9% (active)"},
      {"smiles": "CC1=C[C@H]2O[C@@H]3C[C@H]4OC(=O)/C=C\\C=C\\[C@H]([C@@H](C)O)OCC/C(C)=C/C(=O)OC[C@@]2(CC1)[C@]4(C)[C@]31CO1", "growth": "-80.8% (active)"},
      {"smiles": "C/C=C\\C(=O)O[C@@H]1CC2O[C@@H]3C=C(C)C(=O)C[C@]3(C)[C@]1(C)[C@]21CO1", "growth": "-30.2% (active)"},
      {"smiles": "CC(C)(O)/C=C/C(=O)[C@](C)(O)[C@H]1[C@H](O)C[C@@]2(C)[C@H]3CC=C4[C@@H](C[C@H](O)C(=O)C4(C)C)[C@]3(C)C(=O)C[C@]12C", "growth": "-73.1% (active)"},
      {"smiles": "CC1=C(CN(O)C(N)=O)C2=C(C)C3(CC3)[C@](C)(O)C(=O)C2=C1", "growth": "-76.5% (active)"},
      {"smiles": "CC1=C(CN(O)C(N)=O)C2=C(C)C3(CC3)[C@@](C)(O)C(=O)C2=C1", "growth": "-82% (active)"},
      {"smiles": "CC1=C2C(=C[C@@](C)(C=O)[C@@H]2O)C(=O)[C@](C)(O)C12CC2", "growth": "-57% (active)"},
      {"smiles": "COc1cc2c(O[C@@H]3OC[C@H](OC(C)=O)[C@H](OC(C)=O)[C@H]3O)c3c(c(-c4ccc5c(c4)OCO5)c2cc1OC)C(=O)OC3", "growth": "70.6% (inactive)"},
      {"smiles": "C/C=C/CC(C)C(O)[C@H](NC(=O)[C@@H]1CCCN1C(=O)C(C)(C)NC(=O)CCCCCCC)C(=O)N[C@@](C)(CC)C(=O)N[C@@H](CCC(N)=O)C(=O)N[C@H](CCC(N)=O)C(=O)NC(C)(C)C(=O)NC(C)(C)C(=O)N[C@@H](CCC(N)=O)C(=O)N[C@H](CC(C)C)C(=O)N[C@H](CO)CC(C)C", "note": "(some centres undefined)", "growth": "-7.1% (active)"},
      {"smiles": "CCC(C)[C@H]1C(=O)O[C@H](C(C)C)C(=O)N(C)[C@@H](C(C)C)C(=O)O[C@H](C(C)C)C(=O)N(C)[C@@H](C(C)C)C(=O)O[C@H](C(C)C)C(=O)N1C", "note": "(some centres undefined)", "growth": "-8.55% (active)"}
    ]}
  ]
}
